Results on 40 sequences are retold here after the supplement of paper PMC10338343.

± gives the standard deviation.

For the first experiment, the system named is MILI (PIWIL2) piRISC loaded with L1MC piRNA (26 nt). Nature of the experiment: pre-steady-state target cleavage rate (min^-1); guide: L1MC piRNA 5'p-UAACUAAAUACUAUGCAAGCUGUAGG; higher = faster piRNA-guided slicing of the target. The note with it: auxiliary factor: 500 nM mouse GTSF1. An outline of the steps: (§1)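 The pre-steady-state cleavage rate was derived from a burst-and-steady-state fit of Cleave-'n-Seq data. For these assays, 1 nM active affinity-purified piRISC loaded with a single synthetic guide was mixed with […] a transcribed, DNA-blocked target RNA library in HEPES–potassium acetate buffer at 33 °C, with or without 500 nM GTSF1 partner protein, for 0–8 or 0–960 min. Sequencing counts of uncleaved targets were normalised to depth and to weakly complementary targets, and k3 was capped at 0.0001 min^-1 after three trials were pooled.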
For UCCUCCUACACGAUGCAUAGUAUUUAGUAA, the “pre-steady-state target cleavage rate” value turned out to be 0.194 ± 0.026.
The same measure, in the same setting: for UCCUGGAACAGCUUGCAAAGUAUUUAGAUA the value was 0.085 ± 0.014; for UCCUGGAUCAGCUAGCUUAGUAUUUAGUUA, 0.214 ± 0.018.
Same read-out and setting: in the case of UCCUGCAACAGCUUGCAUAGUAAUUAGUUA it was 0.34 ± 0.025; in that of UCCUGGAUCAGCUUGUAUAGUAUUUAGUUA, 0.301 ± 0.015.
The same measure, in the same setting: in the case of UCCUCCUACAGCUUACAUAGUAUUUAGUUA it was 0.276 ± 0.016; in that of UCCUCCUACCGCUUGCAUAGUAUUUAGUUA, 0.305 ± 0.015.
For UCCUGGUACAGCUGCAUAGUAUUUAGUUA, the “pre-steady-state target cleavage rate” value came to 0.23 ± 0.016.
Consider UCCUGGAUGUCGACGCAUAGUAUUUAGUUA, for which the “pre-steady-state target cleavage rate” value came out at 0.0214 ± 0.0042.
Same read-out and setting: in the case of UCCUGGUACACCUUGCAUAGUAUUUAGUUA it was 0.147 ± 0.026; in that of UCCUGCAACAGCUUGCAUAGUAUUUAGUUA, 0.398 ± 0.028.
As to UCCUCCUACUGCAUGCAUAGUAUUUAGUUA, the “pre-steady-state target cleavage rate” value came out at 0.252 ± 0.013.
The same measure, in the same setting: for UCCUCCUACAGCUUGCAUAGUAUUUCGUUA the value was 0.243 ± 0.043; for UCCUCCUACAGCUUGCAUCGUAUUUAGUUA, 0.129 ± 0.013; for UCCUGCUACAGCUGCAUAGUAUUUAGUUA, 0.271 ± 0.02.
Still for that read-out and setting: in the case of UCCUCCUACAGCUAUGCAUAGUAUUUAGUUA it was 0.267 ± 0.02.

The same experiment, now with this note: auxiliary factor: none (no GTSF1).
On to UCCUGGAACAGCUUGCUUUGUAUUUAGUUA, for which the “pre-steady-state target cleavage rate” value was 0.0038 ± 0.0025.
On the same count and under the same terms, in the case of UCCUCCAACAGCUUGCAUAGUAUUUAGAUA it was 0.00442 ± 0.0025; in that of UCCUGGAUGUGCUUGCAUACUAUUUAGUUA, 0.00431 ± 0.0022; in that of UCCUCCUACACCUUGGAUAGUAUUUAGUUA, 0.00508 ± 0.0023.
Same read-out and setting: for UCCUCCAUGAGCUUGCAUAGUAUUUAGUUA the value was 0.00711 ± 0.0021.
Take UCCUGCUAGCAGCUUGCAUAGUAUUUAGUUA: the “pre-steady-state target cleavage rate” value was 0.00955 ± 0.0024.
Consider UCCUCCUACAGCUUGCUUAGUUUUUAGUUA, for which the “pre-steady-state target cleavage rate” value turned out to be 0.00379 ± 0.0023.
Still for that read-out and setting: in the case of UCCUCCUACACGCUUGCAUAGUAUUUAGUUA it was 0.00734 ± 0.0025; in that of UCCUGGUACAGCUUGCAUAGUACUUUAGUUA, 0.00705 ± 0.0032; in that of UCCUGGAACAGCUUGCAAUGUAUUUAGUUA, 0.00437 ± 0.002.
Still for that read-out and setting: for UCCUGGAACAGCUUGGAUAGUAUAUAGUUA the value was 0.00403 ± 0.0027.
Regarding UCCUGGAUCAGGUAGCAUAGUAUUUAGUUA, the “pre-steady-state target cleavage rate” value was 0.00574 ± 0.0022.
On to UCCUGGAUGUCCUGCAUAGUAUUUAGUUA, for which the “pre-steady-state target cleavage rate” value stood at 0.00628 ± 0.0019.
Same read-out and setting: in the case of UCCUGGAACAGCUUGCAAAGUAUUUAGUAA it was 0.00401 ± 0.0024.
Same read-out and setting: for UCCUGGUACAGCUUGCAUAGUAUUUUGUUA the value was 0.00398 ± 0.0037.
With UCCUGGAUCAGCUUGCAUAGUAUUUCGUUA, the “pre-steady-state target cleavage rate” value stood at 0.00354 ± 0.0024.
As to UCCUGGAUGUCGAUGCAUAGUAUUUAAGUUA, the “pre-steady-state target cleavage rate” value is 0.00656 ± 0.0024.
The same measure, in the same setting: for UCCUGGAACAGCUUGACAUAGUAUUUAGUUA the value was 0.00586 ± 0.0022; for UCCUGCUACAGCUUGGAUAGUUUUUAGUUA, 0.00289 ± 0.0027.
On the same count and under the same terms, in the case of UCCUGCUACUGCUUGCAUAGUAUUUAGUUA it was 0.00705 ± 0.0018; in that of UCCUGGAUCAGCUUGCAAACUAUUUAGUUA, 0.00375 ± 0.0019; in that of UCCUGGAACAGCAAGCAUAGUAUUUAGUUA, 0.00588 ± 0.0024.
Still for that read-out and setting: for UCCUGGAACUAGCUUGCAUAGUAUUUAGUUA the value was 0.00841 ± 0.0027; for UCCUGGAUGAGCUGCAUAGUAUUUAGUUA, 0.00501 ± 0.0028.
As to UCCUCCUACACGAUGCAUAGUAUUUAGUAA, the “pre-steady-state target cleavage rate” value worked out at 0.00362 ± 0.0022.
The same measure, in the same setting: in the case of UCCUGGAACAGCUUGCAAAGUAUUUAGAUA it was 0.00298 ± 0.0022; in that of UCCUGGAUCAGCUAGCUUAGUAUUUAGUUA, 0.00868 ± 0.002; in that of UCCUGCAACAGCUUGCAUAGUAAUUAGUUA, 0.00709 ± 0.0027.
As for UCCUGGAUCAGCUUGUAUAGUAUUUAGUUA, the “pre-steady-state target cleavage rate” value came to 0.0104 ± 0.0028.
Still for that read-out and setting: in the case of UCCUCCUACAGCUUACAUAGUAUUUAGUUA it was 0.00586 ± 0.0026; in that of UCCUCCUACCGCUUGCAUAGUAUUUAGUUA, 0.0125 ± 0.003; in that of UCCUGGUACAGCUGCAUAGUAUUUAGUUA, 0.0103 ± 0.0029.
Still for that read-out and setting: in the case of UCCUGGAUGUCGACGCAUAGUAUUUAGUUA it was 0.00381 ± 0.0021; in that of UCCUGGUACACCUUGCAUAGUAUUUAGUUA, 0.00607 ± 0.0034.
Still for that read-out and setting: in the case of UCCUGCAACAGCUUGCAUAGUAUUUAGUUA it was 0.0107 ± 0.0034.
For UCCUCCUACUGCAUGCAUAGUAUUUAGUUA, the “pre-steady-state target cleavage rate” value was 0.011 ± 0.0022.
Still for that read-out and setting: in the case of UCCUCCUACAGCUUGCAUAGUAUUUCGUUA it was 0.0033 ± 0.0031; in that of UCCUCCUACAGCUUGCAUCGUAUUUAGUUA, 0.00682 ± 0.0021; in that of UCCUGCUACAGCUGCAUAGUAUUUAGUUA, 0.00665 ± 0.0026.
Same read-out and setting: for UCCUCCUACAGCUAUGCAUAGUAUUUAGUUA the value was 0.00637 ± 0.0022.

The test system of a further experiment is EfPiwi piRISC loaded with L1MC piRNA (26 nt). As to the kind of experiment: pre-steady-state target cleavage rate (min^-1); auxiliary factor: 500 nM Ephydatia muelleri Gtsf1; guide: L1MC piRNA 5'p-UAACUAAAUACUAUGCAAGCUGUAGG; MIWI and MILI are mouse PIWI proteins and EfPiwi is from a freshwater sponge; tags in brackets are library labels; higher = faster piRNA-guided slicing of the target.
Settings: not given
The method in brief:
as §1
In the case of UCCUGGAACAGCUUGCUUUGUAUUUAGUUA, the “pre-steady-state target cleavage rate” value worked out at 0.00396 ± 0.0025.
Same read-out and setting: in the case of UCCUCCAACAGCUUGCAUAGUAUUUAGAUA it was 0.0051 ± 0.0023.
Same read-out and setting: in the case of UCCUGGAUGUGCUUGCAUACUAUUUAGUUA it was 0.0112 ± 0.0036.
The same measure, in the same setting: in the case of UCCUCCUACACCUUGGAUAGUAUUUAGUUA it was 0.00658 ± 0.0029.
On to UCCUCCAUGAGCUUGCAUAGUAUUUAGUUA, for which the “pre-steady-state target cleavage rate” value was 0.0146 ± 0.004.
Same read-out and setting: for UCCUGCUAGCAGCUUGCAUAGUAUUUAGUUA the value was 0.0598 ± 0.016; for UCCUCCUACAGCUUGCUUAGUUUUUAGUUA, 0.00738 ± 0.0023.
The same measure, in the same setting: in the case of UCCUCCUACACGCUUGCAUAGUAUUUAGUUA it was 0.00856 ± 0.003; in that of UCCUGGUACAGCUUGCAUAGUACUUUAGUUA, 0.00549 ± 0.0027; in that of UCCUGGAACAGCUUGCAAUGUAUUUAGUUA, 0.00454 ± 0.0035.
Same read-out and setting: in the case of UCCUGGAACAGCUUGGAUAGUAUAUAGUUA it was 0.00939 ± 0.0043; in that of UCCUGGAUCAGGUAGCAUAGUAUUUAGUUA, 0.00369 ± 0.0035.
Consider UCCUGGAUGUCCUGCAUAGUAUUUAGUUA, for which the “pre-steady-state target cleavage rate” value amounted to 0.00358 ± 0.0026.
Same read-out and setting: in the case of UCCUGGAACAGCUUGCAAAGUAUUUAGUAA it was 0.00293 ± 0.0022; in that of UCCUGGUACAGCUUGCAUAGUAUUUUGUUA, 0.00618 ± 0.003.
Take UCCUGGAUCAGCUUGCAUAGUAUUUCGUUA: the “pre-steady-state target cleavage rate” value is 0.00263 ± 0.002.
Take UCCUGGAUGUCGAUGCAUAGUAUUUAAGUUA: the “pre-steady-state target cleavage rate” value was 0.00522 ± 0.0045.
Same read-out and setting: for UCCUGGAACAGCUUGACAUAGUAUUUAGUUA the value was 0.013 ± 0.004; for UCCUGCUACAGCUUGGAUAGUUUUUAGUUA, 0.0172 ± 0.0039.
Same read-out and setting: for UCCUGCUACUGCUUGCAUAGUAUUUAGUUA the value was 0.00883 ± 0.003; for UCCUGGAUCAGCUUGCAAACUAUUUAGUUA, 0.00476 ± 0.003; for UCCUGGAACAGCAAGCAUAGUAUUUAGUUA, 0.00853 ± 0.0027.
Same read-out and setting: for UCCUGGAACUAGCUUGCAUAGUAUUUAGUUA the value was 0.0126 ± 0.0045; for UCCUGGAUGAGCUGCAUAGUAUUUAGUUA, 0.00786 ± 0.0028.
UCCUCCUACACGAUGCAUAGUAUUUAGUAA: the “pre-steady-state target cleavage rate” value is 0.00453 ± 0.0027.
Turning to UCCUGGAACAGCUUGCAAAGUAUUUAGAUA, the “pre-steady-state target cleavage rate” value came to 0.0036 ± 0.0024.
Same read-out and setting: in the case of UCCUGGAUCAGCUAGCUUAGUAUUUAGUUA it was 0.00676 ± 0.0036; in that of UCCUGCAACAGCUUGCAUAGUAAUUAGUUA, 0.00951 ± 0.0021; in that of UCCUGGAUCAGCUUGUAUAGUAUUUAGUUA, 0.104 ± 0.021.
The same measure, in the same setting: in the case of UCCUCCUACAGCUUACAUAGUAUUUAGUUA it was 0.106 ± 0.028; in that of UCCUCCUACCGCUUGCAUAGUAUUUAGUUA, 0.0865 ± 0.023.
Take UCCUGGUACAGCUGCAUAGUAUUUAGUUA: the “pre-steady-state target cleavage rate” value was determined as 0.00843 ± 0.0034.
On the same count and under the same terms, for UCCUGGAUGUCGACGCAUAGUAUUUAGUUA the value was 0.00545 ± 0.0032.
Still for that read-out and setting: in the case of UCCUGGUACACCUUGCAUAGUAUUUAGUUA it was 0.00345 ± 0.0027; in that of UCCUGCAACAGCUUGCAUAGUAUUUAGUUA, 0.0741 ± 0.018.
Same read-out and setting: for UCCUCCUACUGCAUGCAUAGUAUUUAGUUA the value was 0.0706 ± 0.019; for UCCUCCUACAGCUUGCAUAGUAUUUCGUUA, 0.00416 ± 0.0023; for UCCUCCUACAGCUUGCAUCGUAUUUAGUUA, 0.0492 ± 0.014.
For UCCUGCUACAGCUGCAUAGUAUUUAGUUA, the “pre-steady-state target cleavage rate” value worked out at 0.0102 ± 0.0026.
Still for that read-out and setting: for UCCUCCUACAGCUAUGCAUAGUAUUUAGUUA the value was 0.0164 ± 0.0055.
